Among the data in PubChem BioAssay (EPA / NIEHS) are outcome and AC50 values, retold here.

Where “and” joins values, the source holds several entries; their conditions need not be identical. Identical values can stand only once. The source holds several records for some structures; these can differ, active in one and inactive in another. Calls of active or inactive are those of the source. Rule for the calls: active = hit-call score of the fitted dose curve at least 0.9, where 1 is the maximum; inactive = score below 0.9.

A short description of the assay: ATG_GLI_CIS: Attagene CIS-FACTORIAL HepG2 Assay for human Zinc Finger Protein GLI1 (AID 2282945). The conditions noted are these: HepG2, Attagene cis-factorial reporter mRNA, GLI element; actives raise or lower the signal. The protocol:
ATG_CIS is a cell-based, multiplexed-readout assay that uses HepG2, a human liver cell line, with measurements taken at 24 hours after chemical dosing in a 24-well plate.ATG_GLI_CIS is one of 52 assay component(s) measured or calculated from the ATG_CIS assay. It is designed to make measurements of mRNA induction, a form of inducible reporter, as detected with fluorescence intensity signals by Reverse transcription polymerase chain reaction (RT-PCR) and Capillary electrophoresis technology.Data from the assay component ATG_GLI_CIS was analyzed into 1 assay endpoint. This assay endpoint, ATG_GLI_CIS, was analyzed with bidirectional fitting relative to DMSO as the negative control and baseline of activity. Using a type of inducible reporter, measures of mRNA for gain or loss-of-signal activity can be used to understand the reporter gene at the transcription factor-level as they relate to the gene GLI1. Furthermore, this assay endpoint can be referred to as a primary readout, because this assay has produced multiple assay endpoints where this one serves a reporter gene function. To generalize the intended target to other relatable targets, this assay endpoint is annotated to the dna binding intended target family, where the subfamily is zinc finger.
Human liver HepG2 cells are transiently transfected with multiple reporter transcription units (MRTUs) in 6-well plates using FuGene 6 reagent (Roche; 3 ml FuGene/1 mg DNA). The MRTU constructs are regulated by a cis-regulating element (promoter). […] A major difference between the CIS and TRANS system is that in CIS activities of endogenous TFs are measured, whereas the TRANS assay evaluates changes in activities of exogenous, chimeric NR-Gal4 proteins. […] At the end of 24 hour incubation, total RNA was isolated using TriZol reagent (Invitrogen). The isolated RNA is then reverse-transcribed using oligo(dT) primer and Mo-MLV reverse transcriptase (Invitrogen) with DNAse I (Ambion) treatment for 30 min. The one-tenth of the produced cDNA was amplified by PCR using Taq DNA polymerase (Invitrogen) and two reporter sequence-specific primers. The PCR products were fluorescently labeled by primer extension with 6-arboxyfluorescein (6-FAM) 5'-labeled reporter sequence-specific primer (2 min at 95 C, 20 s at 68 C and 10 min at 72 C) and these products were digested with 5U of HpaI (New England Biolabs) for 2h at 37 C. The fragments were purified using Qiaquick PCR columns (Qiagen), analyzed on an ABI 3130xL genetic analyzer (Applied Biosystems) with peak positions identified by using a set of X-rhodamine (ROX)-labeled MapMarker1000 molecular weight standards (BioVentures). The raw capillary electrophoresis data was processed using Attagraph software (Attagene).
`CC(C)c1cccc(C(C)C)c1NC(=O)NS(=O)(=O)c1cc(C(C)(C)O)co1`: the molecule was classed as inactive.
In the case of `COc1ccc(OC(F)(F)F)cc1CN[C@H]1CCCN[C@H]1c1ccccc1`, the call was inactive.
As for `CCCCC(CC)CO` (stereo not given), the result was inactive.
`CC(=O)[C@@]1(O)CC[C@H]2[C@@H]3CCC4=CC(=O)CC[C@]4(C)[C@H]3CC[C@@]21C`: the molecule was called inactive.
Consider `CN(C)C(=O)NC1(c2ccccc2)CCN(CC[C@@]2(c3ccc(F)c(F)c3)CN(C(=O)c3ccccc3)CCO2)CC1`, for which the molecule was classed as inactive.
As for `CC(=O)S[C@H](C(=O)N[C@H]1Cc2ccccc2[C@H]2CCC[C@@H](C(=O)O)N2C1=O)C(C)C`, the call was inactive.
For `NC(=Nc1ccccc1)Nc1ccccc1`, the result was inactive.
In the case of `CCCC(=O)O`, the call was inactive.
Consider `NCCOCCOCCN`, for which the result was inactive.
On the same count and under the same terms, the same measure for `Cc1cc(Cc2ccc(N)c(C)c2)ccc1N`: “inactive”; for `OCC(CO)n1cnc(-c2ccc(F)cc2)c1-c1ccnc(Oc2ccccc2)n1`: “inactive”; for `CN(C)CCCN1c2ccccc2Sc2ccc(Cl)cc21`: “inactive”.
Still for that read-out and setting: the value for `CC(C)OC(=O)C(C)(C)Oc1ccc(C(=O)c2ccc(Cl)cc2)cc1` was “inactive”; that for `S=c1[nH]c2ccccc2s1` was “inactive”.
Turning to `CC(C)c1cccc(C(C)C)c1`, the molecule was called inactive.
As to `CCCC[C@H]1CN(CC2CCOCC2)C(=O)OC12CCN(C1(C)CCN(C(=O)c3c(C)ncnc3C)CC1)CC2`, the outcome was inactive.
As to `CCCCCCC(C=O)=Cc1ccccc1`, the outcome was inactive.
What is called AC50 is the concentration at which the activity in the assay is half-maximal. For the molecule `O=C(N[C@@H](c1ccccc1)[C@@H]1CCCCN1)c1cccc(C(F)(F)F)c1Cl`, the AC50 is 55.9 µM (active).
Take `CCCCCCCCCCCCCCOS(=O)(=O)O`: the molecule was classed as inactive.
In the case of `O=NO`, the outcome was inactive.
As for `CCCCC(CC)COP(=O)(OCC(CC)CCCC)OCC(CC)CCCC` (stereo not given), the molecule was called inactive.
With `CC(=O)O`, the molecule was classed as inactive.
Turning to `N[C@@H](Cc1c[nH]c2ccccc12)C(=O)O`, the outcome was inactive.
With `CCCCCCCC(=O)OC`, the result was inactive.
Consider `Cc1occc(=O)c1O`, for which the outcome was inactive.
`O=C1NC(=O)C(c2ccccc2)(c2ccccc2)N1`: the outcome was inactive.
The same measure, in the same setting: the value for `CCCCCCCCCC[N+](C)(C)[O-]` was “inactive”; that for `CC(=O)OC1CC(C)OC(C)O1` (stereo not given) was “inactive”.
On the same count and under the same terms, the same measure for `O=C1O[C@H]([C@H](O)CO)C(O)=C1O`: “inactive”; for `CCc1cc(C2=C(C(=O)O)N(c3ccccc3C(F)(F)F)S(=O)(=O)c3ccccc32)cc2c1OCO2`: “inactive”.
Turning to `Cc1ccc(-c2cc(C(F)(F)F)nn2-c2ccc(S(N)(=O)=O)cc2)cc1`, the call was inactive.
In the case of `CC(=O)O[C@]1(C(C)=O)CC[C@H]2[C@@H]3C=C(Cl)C4=CC(=O)[C@@H]5C[C@@H]5[C@]4(C)[C@H]3CC[C@@]21C`, the molecule was classed as inactive; the concentration at half-maximal activity (AC50) is 100 µM (active) and 145 µM (active).
Take `O=C(Oc1ccccc1)c1cccc(C(=O)Oc2ccccc2)c1`: the result was inactive.
In the case of `CC(=O)OCC(COC(C)=O)OC(C)=O`, the call was inactive.
`O=C(O)c1cccnc1`: the molecule was classed as inactive.
As to `CCN(CC)CCOc1ccc(C(=C(Cl)c2ccccc2)c2ccccc2)cc1`, the result was inactive and the AC50 was 9.35 µM (active).
Turning to `Cc1cc(SC2=C(O)C[C@@](CCc3ccc(N)cc3)(C(C)C)OC2=O)c(C(C)(C)C)cc1CO`, the result was inactive.
As to `CCC(C)N(C)C(=O)c1cc2ccccc2c(-c2ccccc2Cl)n1` (stereo not given), the molecule was called inactive.
